Here are results for three compounds from publication PMC12040169 (PLOS Biology, 2025).

This test relates to T1, CTL2-GFP (C. trachomatis L2/434/Bu, GFP-expressing).
T1 construct: L2/434/Bu, GFP-expressing
Details: species or system HeLa; Intracellular C. trachomatis growth in HeLa cells, bulk GFP fluorescence relative to DMSO. The conditions noted are these: bulk GFP, single well; 28.5 h, 10 µM; inhibitor. How it is done: MICs were calculated as described above.
Take `O=C(c1cccc(S(=O)(=O)F)c1)N1CCCCC1` [CBK074224]: the “% of control remaining” value came out at 100.074%. Next, `CCOC(=O)CC(C)(O)P(=O)(OC)OC` (stereo not drawn) [CBK261287]: 100%; `S=P(Oc1ccccc1)(Oc1ccccc1)Oc1ccccc1` [CBK260987]: 100%.
